# Screening results from PubChem BioAssay.
# In the library only some 6.6% were active in any assay of this set; here they are far more common.
# Bead autofluor = counter-screen for toxin protease inhibitors: compound fluorescence. compound autofluorescence counterscreen, microsphere flow cytometry; active compounds read high. fluorescence intensity (test concentration not listed). actives 3.1% (n = 360,000); in the data active = fluorescence intensity above about 16000; inconclusive = no clear call, values can overlap the other calls
# Anthrax LF prot = inhibitors of Bacillus anthracis lethal factor protease; P15917; multiplex microsphere protease cleavage assay, LF; inhibition, % at 10 µM; actives 0.12% (n = 360,000); AID 588501; also: plate controls were buffer without enzyme for full effect and enzyme alone for no effect
# BoNT F protease = BoNT F light chain protease inhibition. inhibition, % at 10 µM. actives 0.22% (n = 360,000). Multiplex microsphere protease cleavage assay, flow cytometry; in the data active = inhibition above about 35%, passing the limit was not always enough; inconclusive = no clear call, values can overlap the other calls; also: plate controls were buffer without enzyme for full effect and enzyme alone for no effect
# GDH-TPI counter-1 = GDH-TPI coupled enzyme inhibition counter-screen | AID 588335 | inhibition, % at 4.8 µM | GDH-TPI coupled enzyme counterscreen, NADH absorbance | actives 1.2% (n = 360,000); in the data active = inhibition above about 30%;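 also: 0% = DMSO wells and 100% = wells lacking the enzyme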
# Mtb FBA inh = Mtb fructose-bisphosphate aldolase inhibition; actives 2.3% (n = 360,000); inhibition, % at 1 µM; P9WQA3; AID 588726; purified M. tuberculosis FBA, fluorescence read-out; in the data active = inhibition above about 27%;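 also: 0% = vehicle and 100% = reference inhibitor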
# Target sequence (P9WQA3 whole entry, looked up): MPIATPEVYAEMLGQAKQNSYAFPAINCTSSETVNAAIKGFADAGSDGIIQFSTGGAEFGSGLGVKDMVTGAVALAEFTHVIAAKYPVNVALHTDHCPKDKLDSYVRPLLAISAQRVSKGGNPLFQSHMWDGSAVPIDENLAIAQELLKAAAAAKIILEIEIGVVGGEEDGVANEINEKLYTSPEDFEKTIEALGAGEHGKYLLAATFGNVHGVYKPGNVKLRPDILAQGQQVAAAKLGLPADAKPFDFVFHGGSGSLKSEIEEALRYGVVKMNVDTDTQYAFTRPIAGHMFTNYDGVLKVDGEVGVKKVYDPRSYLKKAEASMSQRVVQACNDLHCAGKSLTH
# BoNT A protease = BoNT A light chain protease inhibition; multiplex microsphere protease substrate cleavage, flow cytometry; inhibition, % at 10 µM; actives 0.17% (n = 360,000); AID 588499; also: plate controls were buffer without enzyme for full effect and enzyme alone for no effect
# Mtb FBA inh conf = confirmation of M. tuberculosis fructose-bisphosphate aldolase inhibitors; shares compounds with Mtb FBA inh; purified M. tuberculosis FBA, fluorescence read-out; inhibition, % at 1 µM; actives 78% (n = 5,600); AID 651616; in the data active = inhibition above about 27%;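 also: 0% = vehicle wells and 100% = reference inhibitor wells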
# GDH-TPI counter-2 = inhibits GDH-TPI coupling enzymes, flagging Mtb FBA hits; shares compounds with Mtb FBA inh; inhibition, % at 1 µM; AID 652141; actives 81% (n = 5,600); GDH-TPI coupled enzyme counterscreen, fluorescence; in the data active = inhibition above about 10%
# GDH-TPI dose = counter-screen for M. tuberculosis FBA inhibitors: GDH-TPI dose response; AID 652145; actives 79% (n = 170); shares compounds with Mtb FBA inh; GDH-TPI coupled enzyme assay, fluorescence, artifact counterscreen; IC50, µM; call rule not given here
# * = called active by the depositor; u = inconclusive; x = no result given; + = active, no number. Rule as the data show it, unless noted: active = inhibition above about 30%; inconclusive = no clear call, values can overlap the other calls; inactive = below that.
SMILES,Bead autofluor,Anthrax LF prot,BoNT F protease,GDH-TPI counter-1,Mtb FBA inh,BoNT A protease,Mtb FBA inh conf,GDH-TPI counter-2,others
CCN(CC)Cc1c(C(=O)N/N=C/c2ccccn2)nnn1-c1nonc1N,5444,1.5,1.5,3.1,1.7,-0.1,x,x,
CC(=O)c1cc(F)c(N2CCN(C(=O)COc3ccccc3F)CC2)cc1C,5453,2.3,-33.6,6.6,38.1*,-0.7,9.4,5.7,
COc1ccc(/C(C)=N/NC(=O)c2ccc(NS(=O)(=O)c3cccs3)cc2)cc1,4970,-1.8,8.9,15.0,7.4,-0.3,x,x,
CCC1CCCCN1C(=O)COc1ccc2c(c1)OCO2 (centres undefined),4280,3.4,-3.1,7.5,3.8,-1.5,x,x,
COc1cccc(C2C(C#N)=C(C)NC3=C2C(=O)CC(C)(C)C3)c1 (centres undefined),2135,-0.6,-3.5,7.0,93.4*,0.0,+,183.2*,
O=C(N/N=C/c1ccncc1)c1cccc(N/N=C/c2ccncc2)c1,4108,-6.2,-0.9,16.2,-3.2,-0.7,x,x,
O=C(c1ccc2nc(-c3ccccc3)c(-c3ccccc3)nc2c1)N1CCCCC1,5144,-9.2,-4.4,14.6,33.5*,0.5,92.6*,63.5*,
O=C(O)CNc1ccccc1C(=O)O,4185,1.0,-3.6,7.4,57.7*,0.3,-4.8,-4.0,
Cc1cc(-c2nc3ccccc3o2)c2ccccc2n1,u,u,u,23.4,33.6*,u,14.9,-2.2,GDH-TPI dose=5.72*
COc1ccc(C(=O)NNC2CC(=O)N(Cc3ccc(Cl)cc3)C2=O)cc1OC (centres undefined),2122,-1.2,-1.1,5.6,0.2,-0.5,x,x,
CCCCn1c(N)c(N(CCC(C)C)C(=O)c2ccc(C)c(S(=O)(=O)N3CCOCC3)c2)c(=O)[nH]c1=O,u,u,1.0,5.8,1.4,2.7,x,x,
COC(=O)C1=NN(c2ccccc2)C2(S1)SC(C(C)=O)=C(C)N2c1ccccc1 (centres undefined),4177,0.0,-9.4,17.0,-1.2,-0.6,x,x,
Cc1cc(OCC(=O)NCCCN2CCCC2=O)c2c(C)c(C)c(=O)oc2c1,5237,1.2,5.8,0.4,80.0*,0.7,+,+,
CN(C)C1(CNCC(O)c2ccccc2)CCCCC1 (centres undefined),3832,-6.5,-7.4,9.7,30.0*,-2.9,120.7*,106.3*,
Cc1ccc(-c2ccc(CCC(=O)O)n2CC(=O)O)cc1,9249,0.3,1.7,10.2,20.2,0.7,x,x,
CCc1cc(=O)oc2cc(C)cc(OCC(=O)N3CCC(C(=O)O)(c4ccccc4)CC3)c12,5566,-0.9,-7.7,13.7,87.7*,-0.5,6.6,-7.0,
Cc1ccc(/C=C/C(=O)Nc2ncc(C)s2)o1,2016,-0.7,-7.1,28.5,3.2,-0.5,x,x,
CC(C)CNC(=O)C1(C)CCCN1C(=O)c1cccnc1Oc1ccccc1 (centres undefined),3493,-5.7,-1.5,-9.1,-1.4,-0.2,x,x,
Cc1cc(F)ccc1NCC(=O)Nc1ccccc1Br,1886,-0.2,1.9,1.9,50.2*,1.0,46.5*,39.5*,
COc1ccc(CCNC(=O)c2ccc3c(c2)N(Cc2ccc(C)cc2)CCS3)cc1OC,5004,-4.9,10.9,8.6,54.2*,2.1,64.2*,51.2*,
CCCCN(CC)CCNC(=O)c1cc2c(=O)n(CC)c3ccccc3c2s1,3340,2.1,-17.6,18.0,40.4*,-1.1,175.6*,115.7*,
CC1=C(C#N)C(c2cccnc2)C2=C(CC(c3ccc(Cl)cc3)CC2=O)N1 (centres undefined),5863,4.8,3.9,7.9,70.2*,0.8,6.2,-1.2,
CCOC(=O)N1CCN(CC(O)COC2CC(C)CCC2C(C)C)CC1 (centres undefined),2841,-1.1,-11.2,2.0,34.0*,-0.3,13.1,-7.2,GDH-TPI dose=>10
CCOC(=O)C1(Cc2cccc(Cl)c2)CCCN(CCO)C1 (centres undefined),4778,1.9,-0.6,-9.1,2.7,-0.6,x,x,
CN1C(=O)c2ccccc2N(C)C1c1ccccc1Cl (centres undefined),4199,-1.2,-0.3,-6.7,64.5*,-0.8,56.7*,38.3*,
SMILES,Bead autofluor,Anthrax LF prot,BoNT F protease,GDH-TPI counter-1,Mtb FBA inh,BoNT A protease,Mtb FBA inh conf,GDH-TPI counter-2,others
Cc1cc(C)c(-c2c(N)cc(Br)cc2Br)c(N)c1,3574,-1.0,-8.7,6.8,-0.8,0.0,x,x,
CCNC(=S)Nc1cc2oc3ccccc3c2cc1OC,5689,-2.3,6.1,6.8,31.3*,1.9,4.2,4.8,
Nc1nc2n(n1)C(c1cccs1)CC(c1ccc(F)cc1)N2 (centres undefined),10469,-21.5,-10.9,0.3,13.0,-2.4,x,x,
Cc1ccc(C2C=C(c3ccccc3OC(F)F)Nc3ncnn32)cc1 (centres undefined),3037,5.4,3.2,13.3,31.9*,0.6,70.0*,68.4*,
Cc1ccc(C(=O)NCC(c2ccc(F)cc2)N2CCOCC2)cc1 (centres undefined),4251,0.6,0.5,-13.9,-1.6,0.2,x,x,
Fc1ccc(-n2c(-c3cccs3)nc3nc4ccccc4nc32)cc1,2658,2.9,-1.6,4.4,80.8*,4.2,0.3,-4.3,
Nc1nc2nccc(-c3ccccn3)n2n1,3203,-8.5,10.7,6.4,38.5*,1.1,+,+,
S=C(NCCc1ccccc1)Nc1cccc2cnccc12,3227,1.9,10.6,6.9,-1.7,1.1,x,x,
Cc1ccsc1/C=C/c1ccc2cccc(O)c2n1,9051,-10.5,-17.0,8.0,-2.2,-0.3,x,x,
Cc1nc2ccc(-c3nc4ccccc4o3)cc2[nH]1,3064,0.1,3.7,12.8,49.9*,0.7,63.4*,56.0*,
CCCCC(=O)Nc1cccc(NC(=O)c2cccc(Br)c2)c1,2145,-1.6,-0.2,2.9,-0.6,0.1,x,x,
COc1ccc(OC)c(CC(=O)Nc2ccc3c(c2)c(=O)n(C)n3Cc2cccc(C(F)(F)F)c2)c1,3505,-9.9,-4.3,-4.9,110.7*,0.2,36.4*,27.5*,
COC(=O)c1ccccc1NC1CC(=O)N(c2c(C)cccc2C)C1=O (centres undefined),8522,-2.0,-14.7,9.0,89.2*,-0.7,+,+,
COc1ccc(CNC(=O)C2=CCN(S(=O)(=O)c3ccc(C)cc3)CC2)cc1,4303,0.6,-1.6,-10.1,-4.0,-0.3,x,x,
Cc1n[nH]c(C)c1S(=O)(=O)N(C)Cc1ccco1,5904,-1.1,-4.4,-3.5,-2.8,1.8,x,x,
